This note sets out measurements from PubChem BioAssay (NCATS).

Assay [1] can be described thus: Cytometric Cell-Based qHTS for Inhibitors of the mTORC1 Signaling Pathway in MEF (Tsc2-/-, p53-/-) Cells (AID 2660; active = well fitted curve in the direction sought with a large enough effect; an effect the other way counts as inactive or inconclusive;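 note: percent of cells above a phospho-rpS6 to PI ratio cutoff in each well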). A digest of the protocol: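 Tsc2-/-, p53-/- MEFs (empty vector) exposed to compound 24 h at 37 C, fixed, stained with Alexa-488 anti-phospho-rpS6 Ser235/236 and propidium iodide. Acumen laser scanning; phospho-S6/PI ratio thresholded against 7.5 nM rapamycin, reported as % positive cells.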

Assay [2] can be described thus: High Content Imaging Cell-Based qHTS for Inhibitors of the mTORC1 Signaling Pathway in MEF (Tsc2-/-, p53-/-) Cells (AID 2666; active = well fitted curve in the direction sought with a large enough effect; an effect the other way counts as inactive or inconclusive;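 note: percent of cells scored positive for phospho-rpS6 Ser235/236 immunostaining by imaging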). Particulars: at 38.3 µM (top of the series). A digest of the protocol: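 Tsc2-/-, p53-/- MEFs (empty-vector stable) grown in DMEM + 10% FBS were exposed to compounds for 24 hrs at 37 degree Celsius, fixed, and stained with Alexa-488 anti-phospho-rpS6 Ser235/236 plus Hoechst. Imaging gave the percentage of positive cells per well.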

Assay [3] in a line: High Content Imaging Cell-Based qHTS for Inhibitors of the mTORC1 Signaling Pathway in MEF Cells (AID 2667; active = well fitted curve in the direction sought with a large enough effect; an effect the other way counts as inactive or inconclusive;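 note: Tsc2-/- p53-/- MEFs stably re-expressing wild-type Tsc2 exposed 24 h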). A digest of the protocol: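 Tsc2-/-, p53-/- MEFs stably re-expressing WT Tsc2, grown in DMEM + 10% FBS, were treated with compounds for 24 hrs at 37 degree Celsius, fixed, and stained with Alexa-488 phospho-rpS6 Ser235/236 antibody plus Hoechst; results given as % positive cells.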

Assay [4] is described as follows: Cytometry Cell-Based qHTS for Inhibitors of the mTORC1 Signaling Pathway in MEF cells (AID 2668; active = well fitted curve in the direction sought with a large enough effect; an effect the other way counts as inactive or inconclusive;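 note: Tsc2-/- p53-/- mouse embryonic fibroblasts stably re-expressing wild-type Tsc2; percent cells positive for phospho-rpS6 Ser235/236 relative to propidium iodide stain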). In short, it runs like this:
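Tsc2-/-, p53-/- MEFs re-expressing WT Tsc2; cpd 24 hrs, 37 degree Celsius; PFA fix, Alexa-488 p-rpS6 (Ser235/236) Ab 2 hrs RT, PI counterstain; Acumen 488nm scan; p-S6/PI ratio → % positive cells; PI count = viability.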

Assay [5] deals with Ubiquitin carboxyl-terminal hydrolase 2 (Homo sapiens) (UniProt O75604). Description: qHTS Validation Assay for Inhibitors of Ubiquitin-specific Protease USP2a Using CHOP2 as the Reporter (AID 463106; active = well fitted curve in the direction sought with a large enough effect; an effect the other way counts as inactive or inconclusive). In short, it runs like this:
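Readout was coupled fluorescence (Ex 485/Em 531 nm), read 60 min after adding 25 nM final Ub-CHOP2 and 25 nM reporter substrate. Beforehand, 10 nM final USP2 core had 30 min at RT with compound in pH 8.0 buffer. Curves were fitted after normalization to NEM and flagged for artifacts using time-zero reads.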

Assay [6] has as its target DNA polymerase III PolC-type (Bacillus subtilis (strain 168)) (UniProt P13267). Kind of assay: qHTS Validation Assay for the Inhibitors of DNA Replication in Gram-Positive Bacteria (AID 485295; active = well fitted curve in the direction sought with a large enough effect; an effect the other way counts as inactive or inconclusive;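 note: reconstituted holoenzyme with PolC plus beta clamp SSB and primase; PicoGreen fluorescence of double-stranded DNA made on primed circular M13 template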). A digest of the protocol: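 First, compound is mixed with the reconstituted replication complex and held at room temperature. Next, circular single-stranded M13Gori with nucleotides starts synthesis. Finally, PicoGreen in EDTA halts the reaction and stains double-stranded product for fluorescence reading.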

The target of assay [7] is Tumor susceptibility gene 101 protein (Homo sapiens) (UniProt Q99816). Description: qHTS Validation Assay for Iinhibitors of HIV-1 Budding by Blocking the Interaction of PTAP/TSG101 (AID 485342). In short, it runs like this: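 Binding of a FITC-tagged PTAP-motif peptide (50 nM) to the Tsg101 binding domain (10 uM) is monitored by fluorescence polarization. Compounds are pin-delivered before peptide addition, and incubation runs 20 min at room temperature.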

Assay [8] deals with Beta-2 adrenergic receptor (Homo sapiens) (UniProt P07550). Description: qHTS validation assay of beta-arrestin-biased ligands of beta2-adrenergic receptor (AID 485366; active = well fitted curve in the direction sought with a large enough effect; an effect the other way counts as inactive or inconclusive). In short, it runs like this: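 qHTS, Tango cells, 1500 cells/well, DMEM + 1% FBS. Cpd 18 hr at 37 degrees C. Luciferin/ATP/CoA detection mix, 15 min RT, luminescence read. %Activity from corrected signal; CRC fit, curve class.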

Assay [9] concerns the target ATP-dependent 6-phosphofructokinase (Trypanosoma brucei brucei) (UniProt O15648). Kind of assay: qHTS Validation Assay to Find Inhibitors of T. brucei phosphofructokinase (AID 485368; active = well fitted curve in the direction sought with a large enough effect; an effect the other way counts as inactive or inconclusive). Particulars: outcome: dose series up to 57.5 µM. A digest of the protocol:
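Luminescent ADP detection measures PFK turnover of fructose-6-phosphate (0.5 mM) with ATP (0.1 mM) at pH 8.0. Reaction runs 45 min at room temperature with 1.25 nM enzyme; inhibitors tested as titrations up to 57 uM.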

The nature of assay [10]: Quantitative high throughput screen for delayed death inhibitors of the malarial parasite plastid, 48 hour incubation (AID 488752; active = well fitted curve in the direction sought with a large enough effect; an effect the other way counts as inactive or inconclusive; note: nearly all actives have a fitted effect of over 65% in size; note: potency is the fitted concentration of half-maximal effect). In short, it runs like this: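 Luciferase-expressing P. falciparum in RBCs, 2% Hct, 0.1% parasitemia final; RPMI 1640 + 0.5% Albumax; 48 h, 37 C, 5% CO2; luminescence readout, signal drop = growth inhibition.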
The target in assay [11] is Thioredoxin reductase 1, cytoplasmic (Rattus norvegicus) (UniProt O89049). Description: qHTS Assay for Inhibitors of Mammalian Selenoprotein Thioredoxin Reductase 1 (TrxR1) (AID 488773; active = well fitted curve in the direction sought with a large enough effect; an effect the other way counts as inactive or inconclusive;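 note: drop in NADPH fluorescence over an 8 min run after selenite addition; nearly all actives have a fitted effect of over 40% in size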). In short, it runs like this:
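Inhibition is scored from the loss of NADPH fluorescence between first and last reads of an 8-min kinetic run. Selenite (400 uM) was the substrate, added after 15 min compound preincubation at room temperature.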

Assay [12] has as its target Flap endonuclease 1 (Homo sapiens) (UniProt P39748). Kind of assay: qHTS Validation Assay for the Inhibitors of Human Flap endonuclease 1 (FEN1) (AID 488816; active = well fitted curve in the direction sought with a large enough effect; an effect the other way counts as inactive or inconclusive). A digest of the protocol:
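qHTS format: compounds and 10 nM FEN1 incubated 15 min at room temperature before adding 50 nM substrate. Cleavage followed by reads at 0 and 15 min; normalized data fitted to a four-parameter Hill curve.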

Assay [13] can be described thus: qHTS Validation Assay to Find Inhibitors of Chronic Active B-Cell Receptor Signaling (AID 485345; active = well fitted curve in the direction sought with a large enough effect in the main read-out, with a control signal flat, not every such curve was filed as active). In short, it runs like this: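 Read-out: ratio of filter-corrected green (IkappaBalpha fusion) to red (native) luciferase signal in doxycycline-induced TMD8 cells after 4 h at 37C. Titration spanned 46 uM–3 nM; Data were normalised to basal cells and 10 uM MG-132 wells.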

In assay [14] the target is Ferritin light chain (Equus caballus) (UniProt P02791). Kind of assay: qHTS Validation Assay for Identification of Novel General Anesthetics (AID 2323; active = well fitted curve in the direction sought with a large enough effect; an effect the other way counts as inactive or inconclusive). In short, it runs like this:
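Fluorescence at 535 nm (excitation 380 nm) reported loss of 1-AMA binding to horse-spleen apoferritin (10 uM) in PBS with 50% saturated 1-aminoanthracene, after 10 min room-temperature incubation with compound; values from Hill fits of normalized response.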

For assay [15], the target named is ATP-dependent DNA helicase Q1 (Homo sapiens) (UniProt P46063). Description: qHTS Validation Assay for Inhibitors of RecQ-Like Dna Helicase 1 (RECQ1) (AID 2353; active = well fitted curve in the direction sought with a large enough effect; an effect the other way counts as inactive or inconclusive). A digest of the protocol: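 RECQ1T1 50 nM; forked duplex (20 bp + 30-nt ss tails) 200 nM, ATP 2 mM final; pH 8.0, 2 mM MgCl2, 2.5 ug/ml poly(dI-dC); 15 min compound preincubation; discontinuous kinetic read over 2 h at RT.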

Assay [16] deals with RecQ-like DNA helicase BLM (Homo sapiens) (UniProt P54132). Kind of assay: qHTS Validation Assay for Inhibitors of Bloom's syndrome helicase (BLM) (AID 2364; active = well fitted curve in the direction sought with a large enough effect; an effect the other way counts as inactive or inconclusive). A digest of the protocol:
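Forked 20-bp duplex substrate (200 nM, TAMRA/BHQ-2) plus 2 mM ATP added after 15 min compound preincubation with 50 nM enzyme, pH 8.0, poly(dI-dC) 2.5 ug/ml. Strand separation followed by fluorescence (525/598 nm) over 2 h, normalized to enzyme-free and DMSO controls.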

A short description of assay [17]: Validation screen for inhibitors of Lassa infection (AID 463096).
A short description of assay [18]: Validation screen for small molecules that induce DNA re-replication in MCF 10A normal breast cells (AID 463097; active = well fitted curve in the direction sought with a large enough effect; an effect the other way counts as inactive or inconclusive; note: nearly all actives have a fitted effect of over 60% in size). A digest of the protocol:
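Image-based qHTS: normal breast cells are incubated with compound for 48 hr, stained with Hoechst, and scanned for total nuclear fluorescence. Compounds raising the fraction of nuclei with elevated DNA content count as re-replication inducers.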

Assay [19] in a line: Quantitative high throughput screen for delayed death inhibitors of the malarial parasite plastid, 96 hour incubation (AID 488745; active = well fitted curve in the direction sought with a large enough effect; an effect the other way counts as inactive or inconclusive; note: nearly all actives have a fitted effect of over 70% in size; note: potency is the fitted concentration of half-maximal effect). A digest of the protocol:
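Luciferase-expressing P. falciparum, infected RBCs 2% Hct/0.1% parasitemia (final); 96 h cpd exposure, 37 C, 5% CO2; RPMI 1640 + 0.5% Albumax, bicarbonate, gentamycin. Readout: luminescence loss = growth inhibition.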

Records with an inconclusive call do not appear. Where a call stands in place of a potency, no number is given. The source made the active and inactive calls. Unless noted, calls come from the whole dose curve.

Chain of ATP-dependent 6-phosphofructokinase (Trypanosoma brucei brucei) (O15648 whole entry, looked up): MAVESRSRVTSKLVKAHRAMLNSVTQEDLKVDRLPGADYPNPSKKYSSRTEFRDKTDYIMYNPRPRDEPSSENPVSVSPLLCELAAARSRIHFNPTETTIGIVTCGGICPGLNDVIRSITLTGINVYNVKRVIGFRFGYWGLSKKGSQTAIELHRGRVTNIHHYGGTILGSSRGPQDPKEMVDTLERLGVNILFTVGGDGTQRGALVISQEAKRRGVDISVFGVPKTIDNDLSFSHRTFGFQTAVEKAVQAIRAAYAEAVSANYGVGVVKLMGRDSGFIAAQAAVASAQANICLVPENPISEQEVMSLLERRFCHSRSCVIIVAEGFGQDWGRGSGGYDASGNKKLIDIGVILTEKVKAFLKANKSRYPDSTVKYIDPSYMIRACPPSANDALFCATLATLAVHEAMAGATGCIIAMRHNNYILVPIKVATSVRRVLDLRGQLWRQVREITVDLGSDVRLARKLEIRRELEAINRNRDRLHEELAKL
Chain of DNA polymerase III PolC-type (Bacillus subtilis (strain 168)) (P13267 whole entry, looked up): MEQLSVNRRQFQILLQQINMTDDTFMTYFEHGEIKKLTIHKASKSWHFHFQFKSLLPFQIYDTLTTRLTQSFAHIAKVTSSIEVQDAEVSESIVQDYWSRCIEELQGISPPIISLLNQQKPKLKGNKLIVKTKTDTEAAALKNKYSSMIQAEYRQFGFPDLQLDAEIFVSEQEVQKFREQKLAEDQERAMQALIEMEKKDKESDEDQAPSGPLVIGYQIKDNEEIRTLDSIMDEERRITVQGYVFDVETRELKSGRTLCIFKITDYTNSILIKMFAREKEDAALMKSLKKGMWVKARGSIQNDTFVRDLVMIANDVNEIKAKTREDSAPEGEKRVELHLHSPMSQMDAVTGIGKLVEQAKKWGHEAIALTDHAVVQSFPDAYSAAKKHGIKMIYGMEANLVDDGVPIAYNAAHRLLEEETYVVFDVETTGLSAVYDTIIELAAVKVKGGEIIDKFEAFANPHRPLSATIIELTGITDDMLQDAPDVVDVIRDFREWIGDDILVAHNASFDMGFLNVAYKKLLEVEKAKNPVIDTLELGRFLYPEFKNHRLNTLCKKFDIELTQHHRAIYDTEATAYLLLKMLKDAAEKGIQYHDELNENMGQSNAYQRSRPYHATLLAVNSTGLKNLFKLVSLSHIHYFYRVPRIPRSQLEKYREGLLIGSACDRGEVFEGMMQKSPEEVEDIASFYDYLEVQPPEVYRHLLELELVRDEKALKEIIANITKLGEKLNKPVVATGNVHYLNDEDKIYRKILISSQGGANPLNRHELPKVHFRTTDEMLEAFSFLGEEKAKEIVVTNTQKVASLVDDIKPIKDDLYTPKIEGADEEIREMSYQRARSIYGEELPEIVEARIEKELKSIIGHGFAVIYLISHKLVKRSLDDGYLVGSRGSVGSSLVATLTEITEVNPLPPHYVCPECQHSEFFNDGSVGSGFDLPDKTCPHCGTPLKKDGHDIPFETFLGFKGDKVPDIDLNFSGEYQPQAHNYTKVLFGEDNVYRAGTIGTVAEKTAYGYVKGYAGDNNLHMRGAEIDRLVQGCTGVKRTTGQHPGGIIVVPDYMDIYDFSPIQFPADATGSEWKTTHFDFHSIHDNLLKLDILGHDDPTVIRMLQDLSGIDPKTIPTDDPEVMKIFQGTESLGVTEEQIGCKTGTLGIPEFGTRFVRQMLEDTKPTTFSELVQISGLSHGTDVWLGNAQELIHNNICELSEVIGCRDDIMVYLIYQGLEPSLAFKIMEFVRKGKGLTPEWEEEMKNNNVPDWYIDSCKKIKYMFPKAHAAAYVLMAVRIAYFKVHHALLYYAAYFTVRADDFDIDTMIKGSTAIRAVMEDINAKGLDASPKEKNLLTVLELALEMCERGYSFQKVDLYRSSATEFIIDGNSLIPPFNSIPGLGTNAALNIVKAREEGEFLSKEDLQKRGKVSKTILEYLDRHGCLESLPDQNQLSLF
Chain of Ubiquitin carboxyl-terminal hydrolase 2 (Homo sapiens) (O75604 whole entry, looked up): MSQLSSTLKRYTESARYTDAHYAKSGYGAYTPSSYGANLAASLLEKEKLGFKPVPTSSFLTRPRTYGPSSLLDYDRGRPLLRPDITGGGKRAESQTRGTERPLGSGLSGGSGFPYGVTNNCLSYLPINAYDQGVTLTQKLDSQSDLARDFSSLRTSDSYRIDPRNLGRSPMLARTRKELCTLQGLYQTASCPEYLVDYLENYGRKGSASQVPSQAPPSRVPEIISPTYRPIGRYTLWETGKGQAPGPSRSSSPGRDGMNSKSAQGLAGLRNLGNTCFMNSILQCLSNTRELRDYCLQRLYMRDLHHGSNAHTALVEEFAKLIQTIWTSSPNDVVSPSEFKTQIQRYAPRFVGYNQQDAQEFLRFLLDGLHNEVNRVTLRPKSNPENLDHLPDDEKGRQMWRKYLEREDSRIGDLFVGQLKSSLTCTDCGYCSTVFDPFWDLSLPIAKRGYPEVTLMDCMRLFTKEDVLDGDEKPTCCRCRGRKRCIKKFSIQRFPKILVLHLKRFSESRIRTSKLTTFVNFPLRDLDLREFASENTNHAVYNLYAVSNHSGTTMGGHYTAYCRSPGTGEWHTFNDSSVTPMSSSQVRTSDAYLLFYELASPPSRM
Chain of Flap endonuclease 1 (Homo sapiens) (P39748 whole entry, looked up): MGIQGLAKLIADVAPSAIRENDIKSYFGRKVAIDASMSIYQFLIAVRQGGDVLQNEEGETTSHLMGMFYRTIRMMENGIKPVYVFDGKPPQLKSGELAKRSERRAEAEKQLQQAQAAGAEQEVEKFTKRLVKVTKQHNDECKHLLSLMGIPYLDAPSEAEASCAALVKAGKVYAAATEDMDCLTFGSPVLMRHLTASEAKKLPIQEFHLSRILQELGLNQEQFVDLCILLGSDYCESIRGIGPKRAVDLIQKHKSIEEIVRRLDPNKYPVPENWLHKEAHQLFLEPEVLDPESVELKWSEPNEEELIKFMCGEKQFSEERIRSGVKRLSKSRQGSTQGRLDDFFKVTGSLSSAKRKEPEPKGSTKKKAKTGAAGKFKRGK
Chain of Thioredoxin reductase 1, cytoplasmic (Rattus norvegicus) (O89049 whole entry, looked up): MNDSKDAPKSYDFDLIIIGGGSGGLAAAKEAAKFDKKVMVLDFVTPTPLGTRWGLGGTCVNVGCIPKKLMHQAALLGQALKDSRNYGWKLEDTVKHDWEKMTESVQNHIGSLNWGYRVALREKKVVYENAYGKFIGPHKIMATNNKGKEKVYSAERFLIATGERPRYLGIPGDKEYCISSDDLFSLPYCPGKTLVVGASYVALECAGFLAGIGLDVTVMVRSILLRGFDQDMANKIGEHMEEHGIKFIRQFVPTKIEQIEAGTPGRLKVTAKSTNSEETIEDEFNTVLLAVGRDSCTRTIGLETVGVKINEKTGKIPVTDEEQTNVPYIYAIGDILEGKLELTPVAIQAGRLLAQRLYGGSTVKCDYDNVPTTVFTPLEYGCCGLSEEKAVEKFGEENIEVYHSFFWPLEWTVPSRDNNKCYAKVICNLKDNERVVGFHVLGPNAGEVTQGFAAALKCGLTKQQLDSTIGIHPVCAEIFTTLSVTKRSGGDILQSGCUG
Chain of Beta-2 adrenergic receptor (Homo sapiens) (P07550 whole entry, looked up): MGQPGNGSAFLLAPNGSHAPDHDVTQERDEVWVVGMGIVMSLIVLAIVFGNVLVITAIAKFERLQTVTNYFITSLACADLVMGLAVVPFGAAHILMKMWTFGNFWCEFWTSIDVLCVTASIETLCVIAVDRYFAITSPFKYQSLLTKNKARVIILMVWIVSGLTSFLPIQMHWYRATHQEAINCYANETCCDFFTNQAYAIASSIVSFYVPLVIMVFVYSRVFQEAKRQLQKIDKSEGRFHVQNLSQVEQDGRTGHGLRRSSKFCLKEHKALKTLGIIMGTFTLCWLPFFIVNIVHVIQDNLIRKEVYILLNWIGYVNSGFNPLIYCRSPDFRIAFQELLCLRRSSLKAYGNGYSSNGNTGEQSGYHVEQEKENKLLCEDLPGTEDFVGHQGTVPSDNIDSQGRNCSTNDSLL
Chain of Tumor susceptibility gene 101 protein (Homo sapiens) (Q99816 whole entry, looked up, the tested form may be a part): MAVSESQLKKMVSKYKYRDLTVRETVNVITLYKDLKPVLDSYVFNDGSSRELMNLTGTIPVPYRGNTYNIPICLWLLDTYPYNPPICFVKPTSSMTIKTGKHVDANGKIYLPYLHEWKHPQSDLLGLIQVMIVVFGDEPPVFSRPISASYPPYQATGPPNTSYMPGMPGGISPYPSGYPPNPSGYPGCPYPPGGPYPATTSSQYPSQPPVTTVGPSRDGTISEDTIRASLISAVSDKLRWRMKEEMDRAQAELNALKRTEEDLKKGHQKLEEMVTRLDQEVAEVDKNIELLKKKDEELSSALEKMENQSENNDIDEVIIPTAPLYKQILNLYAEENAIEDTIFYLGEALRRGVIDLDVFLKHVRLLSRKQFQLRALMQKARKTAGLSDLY
Chain of ATP-dependent DNA helicase Q1 (Homo sapiens) (P46063 whole entry, looked up): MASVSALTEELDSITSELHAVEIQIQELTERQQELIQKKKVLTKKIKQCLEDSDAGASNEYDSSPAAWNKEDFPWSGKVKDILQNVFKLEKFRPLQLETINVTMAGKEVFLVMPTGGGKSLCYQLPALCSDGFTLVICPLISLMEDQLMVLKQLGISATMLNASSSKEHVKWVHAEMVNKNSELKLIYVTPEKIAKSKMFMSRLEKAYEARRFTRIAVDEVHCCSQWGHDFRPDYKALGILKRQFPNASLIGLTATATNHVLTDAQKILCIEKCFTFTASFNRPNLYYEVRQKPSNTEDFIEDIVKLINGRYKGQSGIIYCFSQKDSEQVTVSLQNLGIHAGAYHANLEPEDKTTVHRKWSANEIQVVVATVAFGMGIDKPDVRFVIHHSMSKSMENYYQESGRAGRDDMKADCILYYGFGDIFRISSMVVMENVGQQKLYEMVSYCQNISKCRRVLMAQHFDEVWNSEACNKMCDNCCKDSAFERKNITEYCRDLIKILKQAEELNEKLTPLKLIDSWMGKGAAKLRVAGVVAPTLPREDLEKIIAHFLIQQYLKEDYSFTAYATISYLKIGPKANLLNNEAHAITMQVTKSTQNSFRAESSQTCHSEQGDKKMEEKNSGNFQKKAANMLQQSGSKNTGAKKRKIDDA

With `COc1ccc2c(c1OC)C(=O)O[C@H]2[C@@H]1c2cc3c(cc2CCN1C)OCO3`, the compound was classed as inactive in assay [1], in [2], in [3], in assay [4], in assay [5] and in assay [6]. For the same compound, the call in [7], in [8], in assay [9], in [11] and in assay [12] was inactive. Moreover, in assay [10], the Potency result is “inactive”.

For `Cc1ncsc1CCCl`, the call in assay [1], in [2], in assay [3], in assay [4], in [5] and in assay [6] was inactive. Moreover, the compound was called inactive in [7], in assay [13], in assay [8], in [9], in [11] and in [12].

As to `O=P1(N(CCCl)CCCl)NCCCO1` (stereo not given), the result in assay [14], in assay [16], in assay [1], in assay [2], in [3] and in [4] was inactive. Besides, the result in assay [17], in assay [18], in assay [5], in assay [6], in assay [7] and in [13] was inactive. Besides, the result in assay [8], in [9], in [11] and in assay [12] was inactive. The Potency entry in [15], in assay [19] and in assay [10] was “inactive” throughout.

`CC1COc2c(N3CCN(C)CC3)c(F)cc3c(=O)c(C(=O)O)cn1c23` (stereo not given): the result in [17] was inactive.

As for `CCC1(C)CC(=O)NC1=O` (stereo not given), the outcome in assay [17] was inactive.

As for `N[C@@H](COP(=O)(O)O)C(=O)O`, the compound was classed as inactive in [17].

For `NCCCCCC(=O)O`, the outcome in [17] was inactive.

For `CCN(CC)CCOC(=O)c1ccc(N)cc1`, the call in assay [17] was inactive.

For the compound `CCN1CCC[C@H]1CNC(=O)c1cc(S(N)(=O)=O)ccc1OC`, the compound was called inactive in [17].

Regarding `CC(=O)N1CCN(c2ccc(OC[C@H]3CO[C@](Cn4ccnc4)(c4ccc(Cl)cc4Cl)O3)cc2)CC1`, the result in assay [17] and in assay [12] was inactive. Also, the Potency in assay [19] is 11.7 µM (active); in assay [10], 8.28 µM (active).

Consider `CCN(CC)CCNC(=O)c1cc(S(C)(=O)=O)ccc1OC`, for which, in assay [17], the result was inactive.

`C[C@](N)(Cc1ccc(O)cc1)C(=O)O`: the call in assay [17] was inactive.

Take `NC(=O)N1c2ccccc2C=Cc2ccccc21`: the outcome in [17] was inactive.

Consider `Cc1nc2ccccn2c(=O)c1CCN1CCC(C(=O)c2ccc(F)cc2)CC1`, for which, in assay [17], the result was inactive.

With `CCn1nc(C(=O)O)c(=O)c2cc3c(cc21)OCO3`, the outcome in [17] was inactive.

As to `COc1cc(-c2ccc(=O)[nH]n2)ccc1OC(F)F`, the compound was called inactive in [17].

As to `CC(=O)Oc1cc(C(C)C)c(OCCN(C)C)cc1C`, the outcome in [17] was inactive.

Turning to `C=CC(N)CCC(=O)O` (stereo not given), the call in [17] was inactive.

In the case of `C[N+](C)(C)CCCCCC[N+](C)(C)C`, in assay [17], the outcome was inactive.

Turning to `NC(=O)c1ncn([C@@H]2O[C@H](CO)[C@@H](O)[C@H]2O)c1O`, in assay [17], the result was inactive.

On to `CC(C)NCC(O)c1cc(O)cc(O)c1` (stereo not given), for which the compound was called inactive in assay [17].

For `NCCS(=O)(=O)O`, the call in assay [17] was inactive.

As for `NC(=O)c1cnccn1`, the call in assay [17] was inactive.

As for `O=c1[nH]c(=O)n([C@H]2C[C@H](O)[C@@H](CO)O2)cc1Br`, the compound was classed as inactive in assay [17].

Consider `CC(C)NCC(O)c1ccc(NS(C)(=O)=O)cc1` (stereo not given), for which the result in assay [17] was inactive.

Regarding `O=c1c(-c2ccc(O)cc2)coc2cc(O)cc(O)c12`, the outcome in assay [17] was inactive.

For the compound `Cn1c(=O)c2[nH]cnc2n(C)c1=O`, the result in assay [17] was inactive.

For the compound `CN=C(NC#N)NCCSCc1nc[nH]c1C`, in [17], the call was inactive.

As for `NC(N)=Nc1nc(CSCC/C(N)=N/S(N)(=O)=O)cs1`, the compound was called inactive in assay [17].

With `COc1ccc2cc([C@H](C)C(=O)O)ccc2c1`, in assay [17], the call was inactive.

Consider `C[N+](C)(C)CCOC(N)=O`, for which the outcome in [17] was inactive.

Consider `CN=C(NC#N)Nc1ccc(C2=NNC(=O)CC2C)cc1` (stereo not given), for which the compound was called inactive in assay [17].

With `C1COC(NC(C2CC2)C2CC2)=N1`, in assay [17], the compound was called inactive.

Regarding `COc1ccc2[nH]cc(CCNC(C)=O)c2c1`, the outcome in [17] was inactive.

Take `CN1CCN(CC(=O)N2c3ccccc3C(=O)Nc3cccnc32)CC1`: the outcome in [17] was inactive.

Turning to `NC(N)=NC(=O)Cc1c(Cl)cccc1Cl`, in [17], the call was inactive.

On to `c1ccc2c(c1)CCCC2C1=NCCN1` (stereo not given), for which the outcome in assay [17] was inactive.

Regarding `CC(=O)OC(C)C[N+](C)(C)C` (stereo not given), the result in assay [17] was inactive.

Regarding `CN1C(C(=O)Nc2ccccn2)=C(O)c2ccccc2S1(=O)=O`, in [17], the outcome was inactive.

For `O=C(O)CN(CCN(CC(=O)O)CC(=O)O)CCN(CC(=O)O)CC(=O)O`, the result in assay [17] was inactive.

As to `O=C(O)CCCCCCCC(=O)O`, in assay [17], the compound was classed as inactive.

In the case of `CCN(CC)C(=O)c1ccc(O)c(OC)c1`, the call in assay [17] was inactive.
